Screens (PubChem BioAssay)
HSD17B inhib: blocks hydroxysteroid 17-beta dehydrogenase activity; Q99714; recombinant HSD17B10, NADH fluorescence kinetic; Potency, µM (titrated, usually from 57.1 µM), actives largely listed as inhibitors; hit rate 7.6% among 75,000; AID 893;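 note: the protocol describes HADH2 (HSD17B10) and not the HSD17B4 of the title; nearly all actives have a fitted effect of over 70% in size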
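20 nM HADH2, pH 9.0 Tris/Tween; cpd preinc 15 min RT; start w/ 1 mM NAD+ + 90 uM b-hydroxybutyryl-CoA; kinetic fluor ex360/em450 q30s x 4 min; delta last-first.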
FLuc inh: firefly luciferase inhibition; purified firefly luciferase, luminescence, 8 min; Potency, µM (titrated, usually from 57.1 µM), hits mostly inhibitors; hit rate 2.2% among 72,000; AID 411; note: nearly all actives have a fitted effect of over 40% in size
Target sequence (P08659 whole entry, looked up): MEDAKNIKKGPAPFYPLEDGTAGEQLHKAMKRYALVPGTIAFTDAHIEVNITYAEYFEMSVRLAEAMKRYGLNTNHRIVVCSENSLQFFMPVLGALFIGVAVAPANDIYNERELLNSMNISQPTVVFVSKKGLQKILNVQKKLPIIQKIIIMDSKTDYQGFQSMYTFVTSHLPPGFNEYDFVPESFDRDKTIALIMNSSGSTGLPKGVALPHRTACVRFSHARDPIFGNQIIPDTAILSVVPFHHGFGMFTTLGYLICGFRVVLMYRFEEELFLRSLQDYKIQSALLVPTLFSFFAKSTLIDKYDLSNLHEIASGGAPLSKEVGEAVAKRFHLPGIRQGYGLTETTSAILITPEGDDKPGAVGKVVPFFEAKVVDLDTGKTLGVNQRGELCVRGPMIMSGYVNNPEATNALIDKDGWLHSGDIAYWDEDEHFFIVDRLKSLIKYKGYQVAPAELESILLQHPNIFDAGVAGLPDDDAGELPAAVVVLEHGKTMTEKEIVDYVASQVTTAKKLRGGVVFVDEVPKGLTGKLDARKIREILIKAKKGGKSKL
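Titration-based qHTS; buffer 50 mM imidazole pH 7.2, 50 mM KCl, 7 mM MgCl2, 10 uM ATP, 0.01% Tween 20, 0.05% BSA; luciferase/luciferin detector mix added after compound; 8 min, ambient; luminescence.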
15-hLO inh: inhibitors of human 15-lipoxygenase (ALOX15); purified 15hLO-1, xylenol orange hydroperoxide absorbance; Potency, µM (top dose mostly 57.1 µM), most hits filed as inhibitors; hit rate 1.4% among 74,000; note: nearly all actives have a fitted effect of over 55% in size
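Inhibition is scored from a chromogenic endpoint. After 15 min enzyme-compound contact, arachidonic acid (50 uM final) reacts 6 min with 40 nM 15hLO-1 at room temperature, then Fe-XO reagent is added for 30 min and absorbance ratio recorded.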
Bst PK mod: pyruvate kinase (B. stearothermophilus) modulation; purified pyruvate kinase, luminescence ATP production; ribose 5-phosphate activator present at AC10; hit rate 1.2% among 51,000; Potency, µM; in the data active = potency below about 11 µM; inconclusive = mostly about 12 µM to 25 µM;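 the screen sought inhibitors and activators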
HADH2 inhib: inhibitors of human HADH2 dehydrogenase; Potency, µM (top dose mostly 57.1 µM), actives largely listed as inhibitors; hit rate 3.4% among 73,000; recombinant HADH2, NADH fluorescence, beta-hydroxybutyryl-CoA; Q99714; note: nearly all actives have a fitted effect of over 60% in size
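Buffer 100 mM Tris-HCl pH 9.0/0.01% Tween-20; HADH2 20 nM; NAD+ 1 mM; beta-hydroxybutyryl-CoA 90 uM (all final). 15 min cpd preincubation, RT.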
ERK AVP block: blocks ERK signaling stimulated by vasopressin; HEK293-V1b, vasopressin-stimulated pERK AlphaScreen; Potency, µM (top dose mostly 57.5 µM), usual class: inhibitors; hit rate 0.99% among 72,000; note: nearly all actives have a fitted effect of over 55% in size
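Phosphorylated ERK1/2 detected via AlphaScreen bead proximity in lysates of V1b-expressing HEK293 cells given 25 nM vasopressin for 5 min after 30 min compound exposure (37 °C). AC50 from Hill equation; basal DMSO 0%, vasopressin 100%.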
Each line names hits and unclear results; the compound was inactive in the other large screens. Shown are actives, neighbours in structure and some others; about 11% of the full set was active somewhere. Unless noted, calls come from the whole dose curve; as a rule, active = well fitted curve in the direction sought with a large enough effect; inconclusive = small, poorly fitted or top-dose-only effect, or another doubt; inactive = no such curve, though single readings can be large; an effect the other way counts as inactive or inconclusive.

COc1cc2[nH]c(=O)n(Cc3ccc(C(=O)NCC4CCCO4)cc3)c(=O)c2cc1OC (stereo not given)	HSD17B inhib 32µM, HADH2 inhib inconclusive
COc1ccc(NC(=O)c2oc3ccccc3c2NC(=O)C2CC2)cc1	HSD17B inhib 20µM, 15-hLO inh inconclusive
Clc1ccccc1-c1ccc2ncnc(NCc3cccnc3)c2c1	ERK AVP block inconclusive (no result: Bst PK mod)
CCCn1c(C)nc2c(N(CCN(C)C)Cc3ccccc3)nc(C)nc21	15-hLO inh 16µM, ERK AVP block inconclusive (no result: FLuc inh, Bst PK mod)
COc1ccccc1N(C(=O)c1snc(C(N)=O)c1N)C(C(=O)NCCC(C)C)c1ccco1 (stereo not given)	HSD17B inhib inconclusive
CN[C@H](CC(=O)O)C(=O)O	HSD17B inhib 25µM (no result: Bst PK mod)
CCCn1c(-c2ccc(F)cc2)nc2c(NCCCN(CCO)CCO)nc(C)nc21	HSD17B inhib 25µM (no result: FLuc inh, Bst PK mod)
N#CC(c1nc2ccccc2nc1N1CCCC1)S(=O)(=O)c1cccs1 (stereo not given)	HSD17B inhib 31.6µM, 15-hLO inh 10µM, HADH2 inhib inconclusive, ERK AVP block inconclusive
N#Cc1nc(-c2ccccc2Cl)oc1N1CCCCC1	none (no result: HSD17B inhib, 15-hLO inh, HADH2 inhib, ERK AVP block)
N#CC(c1nc2ccccc2nc1N1CCCC1)S(=O)(=O)c1ccccc1 (stereo not given)	HSD17B inhib inconclusive, 15-hLO inh inconclusive, HADH2 inhib 25.1µM (no result: FLuc inh, Bst PK mod, ERK AVP block)
Clc1ccc2nc(N3CCNCC3)nc(-c3ccccc3)c2c1	none (no result: HSD17B inhib, 15-hLO inh, HADH2 inhib, ERK AVP block)
Cc1cccc(N2C(=O)c3cccc4c(N(C)CCO)ccc(c34)C2=O)c1	HSD17B inhib 25.1µM (no result: Bst PK mod)
COC(=O)Cc1c(C)nc2nc(-c3ccc(OC)cc3)[nH]n2c1=O	HSD17B inhib 31.6µM, FLuc inh 12.6µM, HADH2 inhib inconclusive (no result: Bst PK mod)
c1ccc(-c2cnc(CSc3ncnc4sccc34)o2)cc1	HSD17B inhib 32µM, 15-hLO inh 16µM, HADH2 inhib inconclusive, ERK AVP block 32µM
N[C@@H](CNO)C(=O)O	none (no result: Bst PK mod)
O=c1c2[nH]c3cccc(Cl)c3c2ncn1CCN1CCCCC1	none (no result: Bst PK mod)
COc1ccc(Nc2ccc3c(c2)=NC2(CCCCC2)[N+]=3[O-])cc1	FLuc inh inconclusive, 15-hLO inh inconclusive, ERK AVP block 16µM (no result: Bst PK mod)
CCOC(=O)C1CSC(Cc2ccc(OCc3ccc([N+](=O)[O-])cc3)cc2)N1 (stereo not given)	15-hLO inh inconclusive, HADH2 inhib inconclusive (no result: FLuc inh, Bst PK mod)
COc1ccc(OCC2CN3C(CCC(C)C3c3ccc(Br)cc3)C(=O)O2)cc1 (stereo not given)	none (no result: FLuc inh, Bst PK mod)
O=C(Nc1ccccn1)c1cccnc1	none
COc1ccc(CCn2c(=O)[nH]c3cc(C(=O)NCCCN4CCOCC4)ccc3c2=O)cc1OC	none
Cc1cc(NC(=O)c2ccc3c(c2)OCO3)no1	FLuc inh 7.94µM (no result: Bst PK mod)
CCOc1ccc(-c2nn3c(-c4ccccc4)nnc3s2)cc1	Bst PK mod 5.1, HADH2 inhib inconclusive
CCCn1c(C)nc2c(NCCN(C)C)nc(C)nc21	15-hLO inh 25µM (no result: FLuc inh, Bst PK mod)
COC(=O)NC(c1ccco1)C(C(C)=O)C(=O)OC (stereo not given)	none (no result: FLuc inh, Bst PK mod)
CC(C)[C@]1(Cl)CC[C@@H]2[C@]3(C)CCC[C@@](C)(C(=O)O)[C@H]3C[C@H](Cl)[C@@]2(Cl)[C@H]1Cl	none (no result: Bst PK mod)
C=CCSC1=C(C#N)C(c2ccccc2OC)CC(=O)N1 (stereo not given)	Bst PK mod inconclusive, ERK AVP block inconclusive
Cc1cnc(CNc2ncnc3ccc(-c4ccoc4)cc23)cn1	HSD17B inhib inconclusive, HADH2 inhib inconclusive (no result: Bst PK mod)
CCOC(=O)N/N=C1/C[C@@H](O)[C@@H](O)[C@@H]2[C@@H]3C(=O)N(c4cccc(Oc5ccccc5)c4)C(=O)[C@H]3CC[C@@H]12	none (no result: Bst PK mod)
O=C(CC1(O)C(=O)N(Cc2ccccc2Cl)c2ccccc21)c1ccco1 (stereo not given)	HSD17B inhib 25.1µM
COCCOC(=O)C1=C(C)NC2=C(C(=O)CC(C)(C)C2)C1c1ccc(N(C)C)cc1 (stereo not given)	none (no result: Bst PK mod)
O=C(O)/C=C\c1c2ccc(=O)c(O)c-2oc2c(O)c(O)ccc12	HSD17B inhib 0.79µM, 15-hLO inh 1.6µM, HADH2 inhib 1µM, ERK AVP block inconclusive (no result: Bst PK mod)
